Measured values as given in PMC5540273 (PLoS ONE, 2017).

Legend:
Conditions in all cases: concentration: 1 μM, replicates: in singlicate; n = 1
HPK1 = test system: HPK1
HUNK = test system: HUNK
ICK = test system: ICK
IGF1R = test system: IGF1R
IKK-alpha = test system: T1, IKK-alpha
T1 construct: gene CHUK

IKK-beta = test system: T2, IKK-beta
T2 construct: gene IKBKB

IKK-epsilon = test system: T3, IKK-epsilon
T3 construct: gene IKBKE

INSRR = test system: INSRR
INSR = test system: INSR
IRAK1 = test system: IRAK1
IRAK3 = test system: IRAK3
IRAK4 = test system: IRAK4
ITK = test system: ITK
[1] = test system: JAK1(JH1domain-catalytic)
[2] = test system: JAK1(JH2domain-pseudokinase)
[3] = test system: JAK2(JH1domain-catalytic)
[4] = test system: JAK3(JH1domain-catalytic)
JNK1 = test system: T4, JNK1
T4 construct: gene MAPK8

JNK2 = test system: T5, JNK2
T5 construct: gene MAPK9

JNK3 = test system: T6, JNK3
T6 construct: gene MAPK10
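Note: KINOMEscan kinase panel screen.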

Structure (SMILES) | %Inh (HPK1) | %Inh (HUNK) | %Inh (ICK) | %Inh (IGF1R) | %Inh (IKK-alpha) | %Inh (IKK-beta) | %Inh (IKK-epsilon) | %Inh (INSRR) | %Inh (INSR) | %Inh (IRAK1) | %Inh (IRAK3) | %Inh (IRAK4) | %Inh (ITK) | %Inh [1] | %Inh [2] | %Inh [3] | %Inh [4] | %Inh (JNK1) | %Inh (JNK2) | %Inh (JNK3)
Cc1c2ccc(N(C)c3ccnc(Nc4cccc(S(N)(=O)=O)c4)n3)cc2nn1Cc1ccccc1.Cl.Cl [GW787226] | 76% | 30% | 0% | 34% | 0% | 0% | 2% | 58% | 25% | 0% | 36% | 0% | 0% | 36% | 26% | 31% | 0% | 0% | 0% | 0%
COC(=O)Nc1nc2cc(Oc3ccc(NC(=O)Nc4cc(F)ccc4F)cc3)ccc2[nH]1.Cl [GW701424] | 30% | 20% | 0% | 18% | 33% | 4% | 16% | 0% | 0% | 36% | 0% | 6% | 0% | 26% | 0% | 1% | 0% | 0% | 2% | 0%
[2H]C([2H])(c1cccc(C(F)(F)F)c1C)n1ccn2c(=O)nc(N3CCOCC3)cc12 [GSK2336394] | 27% | 6% | 8% | 0% | 10% | 16% | 13% | 0% | 2% | 16% | 0% | 16% | 17% | 18% | 0% | 0% | 0% | 21% | 23% | 9%
COc1ccc(COc2cc(-n3cnc4ccccc43)sc2C(N)=O)cc1 [GSK1024304] | 45% | 14% | 0% | 8% | 0% | 17% | 0% | 0% | 13% | 0% | 2% | 2% | 14% | 0% | 0% | 0% | 0% | 18% | 33% | 10%
Cc1nnc(-c2ccc(C)c(-c3ccc(C(=O)Nc4ccc(NS(C)(=O)=O)cc4)cc3)c2)o1 [GW702865] | 0% | 15% | 0% | 17% | 0% | 0% | 31% | 0% | 0% | 17% | 0% | 0% | 0% | 9% | 0% | 0% | 0% | 0% | 0% | 0%
CN(C(=O)c1ccc(-c2cc(-c3c[nH]nc3-c3ccccn3)ccn2)cc1)C1CCOCC1 [GW810083] | 30% | 0% | 78% | 0% | 0% | 0% | 0% | 0% | 0% | 0% | 0% | 0% | 5% | 0% | 0% | 0% | 0% | 42% | 45% | 38%
COc1cc(Nc2nccc(N3CCC(NC(=O)c4cccc(NC(C)=O)c4)C3)n2)cc(OC)c1OC (centres unmarked) [GSK1379754] | 70% | 0% | 0% | 0% | 5% | 8% | 14% | 0% | 1% | 40% | 85% | 12% | 6% | 7% | 11% | 97.3% | 0% | 31% | 22% | 40%
O=C(c1ccc(-c2cc(-c3c[nH]nc3-c3ccccn3)ccn2)cc1)N1CCOCC1 [GW812171] | 0% | 33% | 0% | 0% | 46% | 0% | 0% | 0% | 21% | 14% | 0% | 0% | 5% | 0% | 48% | 37% | 0% | 30% | 19% | 2%
Cc1ccc(C(=O)NCC(N)=O)cc1-n1c(C)cc(OCc2ccc(F)cc2F)c(Br)c1=O | 0% | 0% | 0% | 5% | 0% | 0% | 0% | 0% | 0% | 0% | 15% | 0% | 22% | 0% | 49% | 0% | 4% | 0% | 0% | 0%
c1ccc(-c2cc(-c3c[nH]nc3-c3ccccn3)ccn2)cc1 [GW576604] | 25% | 16% | 0% | 19% | 0% | 0% | 0% | 0% | 2% | 7% | 0% | 9% | 3% | 17% | 0% | 6% | 0% | 35% | 65% | 70%
